PubChem BioAssay AID2107 (National Center for Advancing Translational Sciences (NCATS), 2009)
Out of some 240,000 compounds screened, about 20 (0.008%) were called active. Roughly 1% stayed inconclusive and do not appear here. Calls follow the shape of the dose curve; as a rule, active = well fitted inhibition curve with a large enough effect; inconclusive = small, poorly fitted or top-dose-only effect, or effect the other way; inactive = flat fitted curve, though single readings scatter. The list is a sample of the results.

These compounds were tested against Alpha-galactosidase A (Homo sapiens) (UniProt P06280) (assay: qHTS Assay for Inhibitors and Activators of Human alpha-Galactosidase From Spleen Homogenate). Details: 4MU-alpha-Gal fluorescence, 40 min; series mostly up to 80 µM.
Alpha-galactosidase A (Homo sapiens), sequence (P06280 32-429 limits assumed): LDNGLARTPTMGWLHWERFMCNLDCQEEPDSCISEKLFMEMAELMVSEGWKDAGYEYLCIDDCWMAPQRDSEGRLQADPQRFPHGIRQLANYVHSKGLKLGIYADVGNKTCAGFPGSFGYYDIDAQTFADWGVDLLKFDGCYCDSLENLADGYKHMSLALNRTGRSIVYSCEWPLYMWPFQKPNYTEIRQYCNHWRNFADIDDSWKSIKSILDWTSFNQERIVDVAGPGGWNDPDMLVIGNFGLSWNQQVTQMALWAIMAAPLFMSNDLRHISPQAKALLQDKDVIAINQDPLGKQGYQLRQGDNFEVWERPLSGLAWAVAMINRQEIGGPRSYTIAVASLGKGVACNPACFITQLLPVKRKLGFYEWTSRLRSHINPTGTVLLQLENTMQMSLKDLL
Source text: NIH Chemical Genomics Center [NCGC] NIH Molecular Libraries Probe Production Centers Network [MLPCN] MLPCN Grant: R03 MH084842-01 Assay Submitter (PI): Wei Zheng NCGC Assay Overview: Alpha-galactosidase is a homodimeric glycoprotein that hydrolyzes the terminal alpha-galactosyl moieties from glycolipids and glycoproteins. Deficiency of this enzyme results in Fabry Disease with progressive accumulation of globotriaosylceramide and other glycosphingolipids in vascular endothelial cells that causes renal failure, myocardial infarction and stroke, and premature death in patients. It has been reported that the improper folding and trafficking of alpha-galactosidase resulting from genetic mutations may account for a significant number of Fabry patients. […] We optimized this alpha-galactosidase assay in 1536-well plate format for identification of novel small molecule inhibitors or activators with structures other than the sugar analogs in order to develop new pharmacological chaperones. In particular, this assay is directed towards discovering compounds active in more natural setting, tissue homogenate, that may have been missed by screens of the purified enzyme under more stringent conditions.
NCGC Assay Protocol Summary: This is a fluorogenic enzyme assay with 4-methylumbelliferyl-alpha-D-galactopyranoside as the substrate and human spleen homogenate containing alpha-galactosidase as the enzyme preparation. Upon hydrolysis of this fluorogenic substrate, the resulting product, 4-methylumbelliferone (which excites at 365 nm and emits at 440 nm) can be detected by a fluorescence plate reader. Data were normalized to the controls for basal activity (without enzyme) and 100% activity (with enzyme). The AC50 values were determined from concentration-response data modeled with the standard Hill equation. Assay buffer: 50 mM citric acid (titrated with potassium phosphate to pH 5.0), 0.01% Tween-20 (pH 5.0 is an optimal condition for this enzyme assay) 1536-well assay protocol for the alpha-galactosidase from human spleen homogenate: (1) Add 2 ul/well spleen homogenate (1 ug) (2) Add 23 nL compounds in DMSO solution. The final titration was 0.5 nM to 58 uM. (3) Add 2 ul of substrate (1 mM final) (4) Incubate at 37C for 40 min (5) Add 2 ul stop solution (1M NaOH and 1M Glycine mixture, pH 10) (6) Detect the assay plate in a ViewLux plate reader (PerkinElmer) with Ex=365 nm and Em=440nm. Keywords: Alpha-galactosidase, Fabry Disease, pharmacological chaperone, chaperone therapy, high throughput screening, alpha- galactosidase inhibitor, MLSMR, MLSCN, NIH Roadmap, qHTS and NCGC
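Also: 0% = enzyme with vehicle and -100% = no enzyme basal signal.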

Activity change, negative = inhibition, inactive:
CCn1c(SCC(=O)N/N=C/c2ccncc2)nc2ccccc21
Cc1ccc(Br)cc1
COc1ccc(C(=O)C2CCCN(C(=O)c3cnsn3)C2)c(C)c1 (stereo not given)
CC(C)(C)c1ccc(OC2=CS(=O)(=O)c3ccccc32)cc1
CCn1cc(C(=O)NCCCN2CCCCCC2)c(=O)c2cc(S(=O)(=O)N3CCc4ccccc4C3)ccc21
Cc1ccc(C)c(NS(=O)(=O)c2cc(Br)cnc2N)c1
CCN(CC)/[N+]([O-])=N/Oc1cc(O/[N+]([O-])=N/N2CCCC2CO)c([N+](=O)[O-])cc1[N+](=O)[O-] (stereo not given)
CCn1c(NC(=O)c2nn(C)cc2Br)nc2ccccc21
O=C(/C=C/Sc1ncn[nH]1)c1ccc(Cl)cc1
Cc1cc(C)nc(SC(C)C(=O)N/N=C/c2cccs2)n1 (stereo not given)
CCN(CC)CCN1C(=O)C(=O)/C(=C(/O)c2cnn(-c3ccccc3)c2C)C1c1cccs1 (stereo not given)
Cc1cc(F)ccc1S(=O)(=O)N1CCCOC1CNC(=O)C(=O)NCCC1=CCCCC1 (stereo not given)
CN(Cc1nc2ccc(F)cc2[nH]1)Cc1nc(CC2CC2)no1
COc1ccc(C(CCN2CCOCC2)c2c(OC)cc(OC)c3c2OC(=O)CC3c2ccc(OC)cc2)cc1 (stereo not given)
O=C1C2C(c3ccccc3)CC=CC2C(c2ccoc2)N1Cc1ccccc1 (stereo not given)
O=C1C[C@@H](c2ccc3ccccc3c2)N1S(=O)(=O)c1ccccc1[N+](=O)[O-]
Cc1onc(-c2c(Cl)cccc2Cl)c1C(=O)NNC(=O)c1c(-c2c(Cl)cccc2Cl)noc1C
COc1ccc(C(=O)C[n+]2ccc(N)c(C)c2C)cc1
CCN(C(=O)COC(=O)c1cc(NS(=O)(=O)c2ccc(Cl)c([N+](=O)[O-])c2)ccc1O)C1CCCCC1
Cc1ccc(-c2nn(-c3ccccc3)cc2C(=O)Nc2cccc(S(=O)(=O)N3CCOCC3)c2)cc1
CCc1nc(C)cn1S(=O)(=O)c1cc([N+](=O)[O-])ccc1Cl
COc1ccc(CN2CCC(c3nc4ccc(Cl)cc4[nH]3)CC2)cc1
O=C(COc1ccc(NC(=O)c2ccccc2[N+](=O)[O-])cc1)c1ccc(F)cc1
C=C1CCN(C(CC(C)C)C(=O)N2CCOCC2)S(=O)(=O)c2ccccc21 (stereo not given)
CC(C)C[C@@H](N)c1nnc(SCC(=O)c2ccc(Cl)cc2)o1
Fc1ccc(Cl)cc1-c1nc(Nc2ccncc2)c2nccnc2n1
Cc1scc(C(=O)NNC(=S)NCc2ccccc2)c1C
Cc1cccc(-[n+]2c(-c3cccc(Br)c3)[nH]c3nc4ccccc4nc32)c1
O=[N+]([O-])c1ccccc1S(=O)(=O)Nc1cccc2cccnc12
C=C1CCN(Cc2ccc(OC)cc2)S(=O)(=O)c2ccccc21
COc1cc(OC)c2c(c1C(CCN1CCCCC1)c1ccc(N(C)C)cc1)OC(=O)CC2c1ccc(N(C)C)cc1 (stereo not given)
CCN(CC)S(=O)(=O)c1ccc(N(C)Cc2ccc(C(F)(F)F)cc2)nc1
CCOc1ccc(NC(=O)CN(C)CC(=O)Nc2cccc(Cl)c2C)cc1OCC
Cc1cccc(NC(=S)Nc2ccc3cn[nH]c3c2)c1
O=C(CCl)N(Cc1cccc([N+](=O)[O-])c1)c1cccc(Cl)c1
CCCCc1nn(-c2ccccc2C(F)(F)F)c(=O)n1Cc1ccc(-c2ccccc2S(=O)(=O)NC(=O)c2sccc2C)cc1
CCCCC/C=C/C=C/C=O
CC(Sc1nnc2c(n1)C1CCC2(C)C1(C)C)C(=O)Nc1ccccc1 (stereo not given)
CO[C@@]12[C@@H](COC(N)=O)C3=C(C(=O)C(C)=C(N)C3=O)N1C[C@@H]1N[C@@H]12
O=C1CN(Cc2ccccc2)S(=O)(=O)c2ccccc21
CCOC(=O)Cn1c(=O)sc2cccc(Cl)c21
Cc1nc2c(C(=O)NCc3cccs3)cnn2c(C)c1Cc1ccc(F)cc1
Cc1ccc(OCC(=O)Nc2ccccc2Sc2ccc(Cl)cc2)c([N+](=O)[O-])n1
Cc1cc2oc(=O)cc(-c3ccccc3)c2c(C)c1-c1ccc(OC(F)(F)F)cc1
H-EHIPA-OH
O=C(NC1CCN(Cc2ccccc2)CC1)c1ccc(Oc2cc(Cl)cc(Cl)c2)o1
Cc1ccc(CNC(=O)C2(C(F)(F)F)C/C(=C\Cc3ccccc3)CCCO2)o1 (stereo not given)
CCCC[C@@H]1C[C@H]1C(NC(=O)c1ccco1)c1ccc(C(=O)OC)cc1 (stereo not given in full)
CCCN1CCC(=O)N(C(CSc2ccc(OC)cc2)Cc2ccccc2)CC1 (stereo not given)
COc1ccc(C2/C=C\CN(C(=O)c3ccc(C)cc3)C(Cc3ccccc3)C(=O)N2Cc2ccc(F)cc2)cc1 (stereo not given)
c1ccc2c(Nc3ccncc3)nc(-c3ccc4c(c3)OCO4)nc2c1
COc1ccc(-c2ccc(OC)c(C3C4C=CCC(C)C4C(=O)N3Cc3ccccc3)c2)cc1C (stereo not given)
S=C(NCCc1ccccc1)NCc1ccccc1Cl
C=CCN(C(=O)c1cc(C)cc(C)c1)C1(C(=O)Nc2ccccc2)CCN(C(C)C)CC1
CCCCCOc1ccc(/C=C/C(=O)NCCc2nc3ccccc3[nH]2)cc1OC
O=C(O)C1CC=CC2CCN(C3CCCCC3)C(=O)C21 (stereo not given)
CCOc1cc(-c2conc2N)cc(OCC)c1OCC
CC1(OC(=O)c2ccc(Cl)nc2)C(=O)Cc2cc(-c3ccsc3)ncc2C1=O (stereo not given) 4.14% [at 17.5 µM]
O=C(O)CCc1nc2cc(Cl)ccc2n(Cc2ccccc2)c1=O
Cc1ccc(S(=O)(=O)c2nc(NCCCn3ccnc3)sc2Cl)cc1
COc1cccc2sc(N(CCCN(C)C)C(=O)C(c3ccccc3)c3ccccc3)nc12
CC(=O)OCCC(C)C
CN(C)CCOCCOc1ccc(Cl)c2ccccc12
COC(=O)CCc1ccccc1S(=O)(=O)N(CCC(=O)OC)Cc1ccccc1
CC(C)C(NS(=O)(=O)c1ccc(-c2ccc(Br)cc2)cc1)C(=O)O (stereo not given)
